Data as given in PubChem BioAssay.

Columns and labels:
[1] = molecular target: PEG-3 (UniProt Q6IN02); assay: Peg3 promoter luciferase inhibitors, potency, dose response, cell-based, HeLa, CREF/GAPDH counter-screen panel (AID 624167); conditions: CREF/GAPDH counter-screens; HeLa PEG-Prom luciferase reporter, overnight, run 1, dose range 1, at 100 µM (top of the series) unless noted
[2] = molecular target: PEG-3 (UniProt Q6IN02); assay: as above; conditions: CREF/GAPDH counter-screens; HeLa PEG-Prom luciferase reporter, overnight, run 2, dose range 1, at 100 µM (top of the series) unless noted

Chain of PEG-3 (Q6IN02 whole entry, looked up): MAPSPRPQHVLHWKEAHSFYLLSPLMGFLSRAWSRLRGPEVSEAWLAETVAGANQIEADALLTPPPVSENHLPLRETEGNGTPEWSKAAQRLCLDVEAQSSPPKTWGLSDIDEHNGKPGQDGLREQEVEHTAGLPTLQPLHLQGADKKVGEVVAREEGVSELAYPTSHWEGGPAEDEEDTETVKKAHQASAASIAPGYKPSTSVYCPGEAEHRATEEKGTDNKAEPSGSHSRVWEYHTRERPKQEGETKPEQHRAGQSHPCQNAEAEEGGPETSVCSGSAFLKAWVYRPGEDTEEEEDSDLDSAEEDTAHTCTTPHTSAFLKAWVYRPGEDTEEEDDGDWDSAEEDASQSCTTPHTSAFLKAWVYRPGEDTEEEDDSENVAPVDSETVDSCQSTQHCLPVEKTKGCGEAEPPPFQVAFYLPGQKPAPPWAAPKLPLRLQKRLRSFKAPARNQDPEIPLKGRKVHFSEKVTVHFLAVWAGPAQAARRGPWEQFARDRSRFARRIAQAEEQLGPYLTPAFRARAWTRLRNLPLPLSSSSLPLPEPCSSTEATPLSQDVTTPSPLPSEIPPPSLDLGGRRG

SMILES | inhibition [1] | inhibition [2]
Cc1nc2c(OCc3ccc(OC(F)F)cc3)cccn2c1N(C)C(=O)CCC1CCCC1 | 95.4% | 99.7%
O=C1C(Cl)=C(Nc2ccc(O)cc2)C(=O)c2ccccc21 | 102% | 101%
COC(=O)c1ccc(OCC2c3cc(OC)c(OC)cc3CCN2C(=O)c2ccco2)cc1 (stereo not given) | 77.9% | 73.5%
OCCN1CCN(C2CCC(c3ccc(F)cc3)c3ccc(F)cc32)CC1 (stereo not given) | 102% | 101%
Cc1cc(C)c(CN2CCN(CCCn3cnc(C(=O)Nc4ccc(C)c(C)c4)n3)CC2)c(C)c1 | 102% | 101%
COc1ccc(-c2cc(C(=O)Nc3ccccc3N3CCOCC3)c3ccccc3n2)cc1OC | 2.08% | 15%
O=C(c1cc(-c2cccs2)nn1-c1ccccc1)N1CCN(S(=O)(=O)c2ccccc2)CC1 | -25.3% | 27.8%
CCOC(=O)c1cccc(Nc2nc(-c3cccnc3)nc3ccccc23)c1 | 98.9% | 101%
Cn1nnnc1Sc1ncnc2scc(-c3ccc4c(c3)OCO4)c12 | 102% | 97.4%
COC(=O)C1=C(C)N(Cc2ccccc2)C(=NCc2cccc(Cl)c2)N[C@H]1c1ccccc1 | 102% | 101%
CC(=O)Nc1cccc(-c2ccnc3c2CC(C)(C(=O)Nc2cccc(OC(F)(F)F)c2)O3)c1 (stereo not given) | 68.6% | 77.1%
CN(C)CCCN(C(=O)c1ccc(S(=O)(=O)N(C)Cc2ccccc2)cc1)c1nc2cc3c(cc2s1)OCO3 | 100% | 99.3%
C[C@@H](C(=O)Nc1ccc2c(c1)OCCO2)n1c(=O)[nH]c2ccccc2c1=O | 53.8% | 39.3%
CN(C)CCNc1ccc(CO)c2oc3ccc(O)cc3c(=O)c12 | 99.1% | 101%
COc1cc(C(=O)/C=C/c2cccnc2)c([N+](=O)[O-])cc1OC | 102% | 99.8%
CN(C)CCc1cc2c(c3c1ccc1ccccc13)OCO2 | 98.3% | 99.1%
Cc1ccccc1NC(=O)C(=Cc1ccc(C(=O)O)cc1)C(=O)Nc1ccccc1C | 90.3% | 101%
COc1ccc2c(c1)C=C([C@@H]1C[C@H]3CN(c4ccccc4)C(=O)[C@]34CCCN14)CO2 | 65.2% | 74%

SMILES | inhibition [1] | inhibition [2]
COc1ccc(CC(N)c2csc(NC(=O)Nc3cc(OC)ccc3OC)n2)cc1 (stereo not given) | 94.3% | 98.7%
CN1CCC(NC(=O)c2cc(-c3cccc(Br)c3)nc3ccccc23)CC1 | 100% | 101%
O=[N+]([O-])c1cc(Cl)cc(/C=N\Nc2ccccn2)c1O | 28.9% | 40.5%
CN(C)C(=O)c1cccc(-c2cnc3c(NC=O)cc(-c4cccc(C(F)(F)F)c4)cn23)c1 | 89.1% | 93.6%
CCCc1nc(SCC(=O)N2CCCc3ccccc32)c2c(=O)n(C)c(=O)n(C)c2n1 | 99.2% | 96.2%
CC1=C(CC[C@@H](C)CO)OC2CC3C4CCC5CC(O)CCC5(C)C4CC(=O)C3(C)C12 (stereo not given in full) | 88.8% | 83.2%
COCc1ccc(CN2CCC(C(=O)Nc3cccc(-c4cccc(Cl)c4)c3)CC2)o1 | 97.5% | 99%
O=c1c2c3c(sc2nc(N2CCNCC2)n1CCc1ccccc1)CCCCC3 | 102% | 101%
Cc1ccc2cc3c(N)c4c(C)ccc(C)c4nc3nc2c1 | 94.6% | 93.7%
COc1ccc(-c2oc3ccc(-c4cc(OC)c(OC)c(OC)c4)cc3c2C#Cc2ccccn2)cc1 | 26.8% | 53.3%
C=CCN=C1NN=C(c2cc(C)n(CC=C)c2C)CS1 | 93.6% | 97.6%
O=C(Cc1csc(Nc2nc(=S)[nH]c3ccccc23)n1)NCc1ccccc1Cl | -6.11% | -45.6%
COc1cccc(/C=N/NC(=O)c2c(-c3ccccc3)noc2C)c1O | 33.5% | 54.6%
CCn1cc(C(=O)NCCC(C)C)c(=O)c2cc(F)c(N3CCN(C(=O)c4ccco4)CC3)cc21 | 32.2% | 101% [run 2, dose range 1, at 50 µM]
O=C(c1ccoc1)N1CCN(c2cc(-c3ccccc3)nc3cc(-c4ccccc4)nn23)CC1 | 58.2% | 66%
Cc1ccc(F)cc1-c1cc2nc(NCCCN(C)C)n(C)c(=O)c2s1 | 101% | 99.2%
Cc1cc(Sc2ncnc(N)c2[N+](=O)[O-])ncn1 | 102% | 102%
